Compound activity (PubChem BioAssay)
The list is not random: actives were taken first. Their share in the collection is about 21%.
CHX counter: Cycloheximide Counterscreen for Small Molecule Inhibitors of Shiga Toxin; cell reporter, cycloheximide protein synthesis inhibition counterscreen; max response, %; hit rate 12% among 300,000; AID 2314, 2010; in the data active = max response mostly above about 13%, no sharp cut-off; inactive = mostly below about 14%; also: read at 38.3 µM for the half of the compounds with a filed dose; 0% is about no effect
Pf growth 96h: Primary qHTS for delayed death inhibitors of the malarial parasite plastid, 96 hour incubation. AID 504834, 2011. Potency, µM (series often up to 28.7 µM), without a hit: top-dose activity change, negative = inhibition, usual class: inhibitors. hit rate 6.9% among 320,000. P. falciparum luciferase reporter growth, 96 h; also: potency is read from the fitted curve at half-maximal effect; % is scaled to controls: 0 for no effect and ±100 for the full control effect
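P. falciparum expressing integrated firefly luciferase, in erythrocytes at 2% hematocrit, 0.05% parasitemia, incubated with compounds 96 h at 37 C, 5% CO2. Growth inhibition read as loss of luminescence; two-generation exposure targets delayed-death apicoplast inhibitors.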
Shiga inhibitor: A qHTS for Small Molecule Inhibitors of Shiga Toxin | Vero cells, Shiga toxin protein synthesis inhibition reporter | AID 2315, 2010 | inhibition, % at 38.7 µM | hit rate 9.2% among 290,000; in the data active = inhibition mostly above about 28%, no sharp cut-off; inactive = mostly below about 43%; also: 0% is about no effect
Pf growth 48h: Primary qHTS for delayed death inhibitors of the malarial parasite plastid, 48 hour incubation; Potency, µM (top dose mostly 28.7 µM), for the others: top-dose activity change, negative = inhibition, actives largely listed as inhibitors; hit rate 5.9% among 310,000; P. falciparum luciferase growth in erythrocytes, 48 h; also: potency is read from the fitted curve at half-maximal effect; % is scaled to controls: 0 for no effect and ±100 for the full control effect
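Cell-based growth assay: transgenic P. falciparum expressing firefly luciferase, cultured in red cells within RPMI 1640 containing 0.5% w/v Albumax, 24 mM bicarbonate and gentamycin. A drop in luciferase activity indicates inhibition.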
FBPA Giardia inh: qHTS Assay for Inhibitors of Fructose-1,6-bisphosphate Aldolase from Giardia Lamblia. purified Giardia FBPA. Potency, µM (doses to about 59.6 µM), without a hit: at the top dose activity, negative = inhibition, hits mostly inhibitors. hit rate 0.71% among 290,000; also: potency is read from the fitted curve at half-maximal effect; % is scaled to controls: 0 for no effect and ±100 for the full control effect; nearly all actives have a fitted effect of over 55% in size
Target sequence (A8B2U2 whole entry, looked up): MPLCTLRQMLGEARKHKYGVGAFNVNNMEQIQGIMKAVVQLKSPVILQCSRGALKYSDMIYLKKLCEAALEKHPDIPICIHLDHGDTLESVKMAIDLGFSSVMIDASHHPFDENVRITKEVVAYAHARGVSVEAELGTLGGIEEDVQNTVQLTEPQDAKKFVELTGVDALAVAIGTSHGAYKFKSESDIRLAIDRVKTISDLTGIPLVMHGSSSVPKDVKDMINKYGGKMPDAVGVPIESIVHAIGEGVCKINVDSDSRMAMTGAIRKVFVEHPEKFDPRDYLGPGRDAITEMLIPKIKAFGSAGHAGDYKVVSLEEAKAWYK
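40 nM FBPA preincubated 10 min at RT with compound (up to 57.5 uM final), then substrate plus GAPDH/TPI/NAD/arsenate coupling and diaphorase/resazurin added. Fluorescence read after 20 min at RT, 525/598 nm.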
NS1 inh: qHTS Assay for Inhibitors of Influenza NS1 Protein Function. hit rate 0.4% among 270,000. AID 2326, 2010. Potency, µM (series often up to 46.1 µM), without a hit: at the highest dose activity, positive = more growth; calls by dose curve; also: potency is read from the fitted curve at half-maximal effect; actives are rising curves; nearly all actives have a fitted effect of over 50% in size
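Recovery from NS1-induced slow growth read by OD600 in budding yeast switched to galactose assay medium (pH 6.0, -URA) at 1:100 dilution. Compound 23 nl per well; the matching strain lacking NS1 serves as control.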
An asterisk follows results filed as active; i = inactive; u = inconclusive; x = not tested or not shown; + = active, no number; ! = not active in a repeat; [ ] = another dose, or the depositor's remark. Unless noted, calls follow the shape of the dose curve; as a rule, active = well fitted curve in the direction sought with a large enough effect; inconclusive = small, poorly fitted or top-dose-only effect, or another doubt; inactive = no such curve, though single readings can be large; an effect the other way counts as inactive or inconclusive.

SMILES | CHX counter | Pf growth 96h | Shiga inhibitor | Pf growth 48h | FBPA Giardia inh | NS1 inh
CC(C)N(C(=O)Cn1cc(S(=O)(=O)CC(=O)Nc2ccccc2)c2ccccc21)C(C)C | 8 | 8.3µM* | -11 | u | x | 6%
N=C(N=C(N)N)N1CCc2ccccc21 | 10 | 3% | 11 | u | -5% | 0%
O=C(O)NCC1CCCCC1 (tested in a mixture with another compound) | x | x | x | x | x | -5%
COc1ccc(O[C@H]2C=C[C@@H](c3ccccc3)O[C@H]2COC(=O)CC/C(C)=N\OC[C@@H](O)[C@H]2O[C@H]3OC(C)(C)O[C@H]3[C@@H]2O)cc1 | x | x | x | x | -1%[12.9 µM] | x
C=C(NC(=O)C(=C)NC(=O)c1csc(C2=N[C@@H]3c4csc(n4)[C@@H]4NC(=O)c5csc(n5)[C@@H]([C@](C)(O)[C@H](C)O)NC(=O)[C@@H]5CSC(=N5)/C(=C/C)NC(=O)[C@@H]([C@H](C)O)NC(=O)c5csc(n5)[C@]3(CC2)NC(=O)[C@@H](C)NC(=O)C(=C)NC(=O)[C@@H](C)NC(=O)[C@@H]([C@@H](C)CC)N[C@H]2C=Cc3c([C@H](C)O)cc(nc3[C@@H]2O)C(=O)O[C@H]4C)n1)C(N)=O | x | 4.1µM* | x | 5.7µM* | -19%[21.7 µM] | x
COc1ccc(C[C@H]2CN3C(=NC[C@@H]3C(C)C)N2CCNC(=O)CCC2CCCCC2)cc1 | -1 | 4.7µM* | -13 | u | 4% | 4%
CC(=O)Nc1ccc(S(=O)(=O)NC2=C(N3CCN(c4ccc(F)cc4)CC3)C(=O)c3ccccc3C2=O)cc1 | 9 | x | -10 | 0.74µM* | u | 7%
CN1C(=O)Cc2cc(S(=O)(=O)N3CCOCC3)ccc21 | 1 | 4.7µM* | 10 | -8% | -25% | 3%
CCC(=O)Nc1ccc(C(=O)Nc2cccnc2)cc1 | 15* | x | 37* | 41% | 2% | -2%
Cc1cnc(C(=O)Nc2nnc(C(C)C)s2)cn1 | 41* | -7% | 71* | 117% | 10% | 9%
O=C1CC[C@@H](CN(Cc2ccccn2)Cc2nc(Cc3ccccc3)no2)N1 | -2 | 17µM* | -7 | 5% | -9% | -4%
Cc1cccc(C(=O)Nc2cccc(C(=O)NC3CCCC3)c2)c1 | 16 | u | 27 | 89% | x | -11%
CSc1ncnc2c1ncn2CC(=O)[C@H]1CC[C@H]2[C@H]3CCC4=CC(=O)CC[C@@]4(C)[C@@H]3CC[C@@]12C | x | x | x | x | x | 5%
NCC1CCCCC1CC(=O)O (stereo unspecified) | x | x | x | x | 7% | x
Fc1ccc(CSc2ccc(-c3ccc4c(c3)OCO4)nn2)cc1 | 11* | 26% | 6 | 19% | -2% | -2%
O=C1c2ccccc2NC(c2cccc([N+](=O)[O-])c2)N1CCc1ccccc1 (stereo unspecified) | 44* | u | 74* | u | -3% | 15%
CCCn1c(SCC(=O)Nc2nc(C)c(C(=O)OC)s2)nnc1C(C)C | -5 | 6% | 15 | u | -1% | -2%
COC(=O)c1sccc1S(=O)(=O)N1CCCC(N(C)CCc2ccccn2)C1 (stereo unspecified) | 0 | u | 2 | -6% | x | 2%
S=C(Nc1cccc(Cl)c1)NC1CC2CCCC(C1)N2C1CCCC1 (stereo unspecified) | -3 | u | -9 | 3.3µM* | 6% | -3%
O=C(COC(=O)c1ccc[nH]c1=O)NCCCc1ccccc1 | x | 12% | x | 8% | x | x
CCn1c(SCC(=O)NCc2ccccc2)nc2nc3c(cc2c1=O)CCCC3 | -4 | u | -9 | -20% | 0% | -3%
CC1CC(=O)N(c2ccc(NCCc3ccc(O)cc3)c([N+](=O)[O-])c2)C1=O (stereo unspecified) | 22* | -7% | 41* | u | -3% | x
Oc1ccc(NC(=S)Nc2ccc(F)cc2)cc1 | 9 | 97% | 36 | 18% | -28% | -7%
CCC[C@H](NC(=O)[C@H](Cc1ccc(O[S+](=O)([O-])O)cc1)NC(=O)OC(C)(C)C)C(=O)NCC(=O)N[C@@H](Cc1c[nH]c2ccccc12)C(=O)N[C@@H](CCC)C(=O)N[C@@H](CC(=O)OCCc1ccccc1)C(=O)O | -7 | x | -10 | x | 11% | x
O=C(Cc1cc(=O)oc2cc(O)ccc12)NC(Cc1ccc(Cl)cc1)C(=O)O (stereo unspecified) | -1 | 0% | -4 | 20% | 4% | 0%
SMILES | CHX counter | Pf growth 96h | Shiga inhibitor | Pf growth 48h | FBPA Giardia inh | NS1 inh
Cc1ccc2[nH]c(C(=O)N/N=C/c3ccccc3O)c(C)c2c1 | 25* | 4.7µM* | 61* | 2.3µM* | 15% | 1%
Cc1ccc(C(=O)NNC(=O)Cn2nnc3ccccc32)cc1 | 17* | 92% | 41* | 15% | 4% | 0%
CCC/C(=N/NC(=O)c1csc(C)c1C)c1ccc(Cl)s1 | 36 | x | 92* | 33% | -1% | 6%
O=C(CNS(=O)(=O)c1ccc2ccccc2c1)OCc1nnc(-c2ccccc2)o1 | 32* | 97% | 22 | x | -6% | -74%
CC1CCCCC1NC(=O)CCCCCn1c(=S)[nH]c2ccccc2c1=O (stereo unspecified) | 1 | u | 21 | u | 3% | x
CN(C)c1ccc(-c2ccc3ncnc(NCc4ccccc4)c3c2)cc1 | x | x | x | x | -22% | x
CC(=O)Nc1ccc(/C=C2/Sc3ccccc3C2=O)cc1 | 10 | 26% | 22 | 6% | 1% | -3%
CCCc1cc(=O)[nH]c2nnc(SCC(=O)NCc3ccc4c(c3)OCO4)n12 | x | -92% | x | -62% | x | x
COc1cccc(NC(=S)N(CCN(C)C)C(C)c2ccncc2)c1 (stereo unspecified) | -5 | -6% | 2 | -19% | -4% | -3%
COc1cccc(C(=O)Nc2ccc3[nH]c(=O)[nH]c3c2)c1OC | 8 | 51% | 54* | 39% | -19% | 5%
O=C(Nc1ncccc1O)c1ccc(OCC2CCCO2)cc1 (stereo unspecified) | 35* | u | 52* | -43% | x | 5%
COc1ccc(C(=O)N2CCC3(CCCN(Cc4ccccc4)C3)CC2)cc1 | x | x | x | x | 4% | x
Cc1ccc(NCCC(=O)c2cccs2)cc1C | 49* | 20% | 58* | 75% | 1% | 1%
COc1ccc(C(CNC(=O)c2ccc(Cl)c(S(=O)(=O)N3CCCC3)c2)N2CCCC2)cc1 (stereo unspecified) | x | 7.4µM* | x | 13µM* | x | x
Cc1ccc(OCC(=O)NCCNC(=O)c2ccco2)cc1C | 10 | -4% | 11 | 39% | 0% | 2%
CCOC(=O)N1CCN(S(=O)(=O)c2ccc(F)c(C(=O)Nc3cccc(Cl)c3C)c2)CC1 | 1 | -17% | -2 | 12µM* | 2% | -15%
COc1ccc(C(=O)OCC(=O)Nc2sccc2C(N)=O)cc1OC | 9.3* | 21% | 8 | 17% | 2% | 2%
O=C(O)c1cc([N+](=O)[O-])ccc1Nc1ccccc1 | -1 | 10µM* | -4 | 13% | -9% | -15%
Cc1ccc(NC(=O)c2ccccc2SCC(=O)N2CCCC2)cc1S(=O)(=O)N(C)C | 2 | 6.6µM* | 4 | u | x | -2%
CCn1ncc(C2=NOC(C(=O)Nc3cnn(C45CC6CC(CC(C6)C4)C5)c3)C2)c1C (stereo unspecified) | -2 | 0% | -7 | 5.9µM* | -2% | 8%
COc1ccc(CNS(=O)(=O)c2cc(-c3cc(C)no3)ccc2OC)cc1OC | 4 | u | -3 | 10% | -7% | -5%
CC(C)(C)c1ccc(C(=O)/C=C2\NC(=O)CS2)cc1 | 26* | -34% | 49 | 142% | -4% | -92%
Cc1[nH]c2ccccc2c1C(=O)CN1CC(C)OC(C)C1 (stereo unspecified) | -3 | -10% | 23 | 0% | 2% | -1%
Cc1ccc(-n2c(C)cc(/C=N/NC(=O)CC3(C)OCCO3)c2C)cc1 | 16 | u | 34 | 13µM* | -19% | 4%
CC(C)(C)NC(=O)NC(=O)COC(=O)Cn1cnc2ccccc2c1=O | -5 | -3% | -9 | 12µM* | 0% | x
O=C(Cc1ccccc1)c1ccc2c(c1)OCCO2 | 43* | 0% | 87* | 55% | 4% | -3%
